The values that follow come from PMC7862700, “An all-to-all approach to the identification of sequence-specific readers for epigenetic DNA modifications on cytosine”.

What all share (test): DAPPL (digital affinity profiling via proximity ligation, sequencing); 10 mM Tris-HCl pH 7.5, 50 mM NaCl, 1 mM DTT, 4% glycerol, room temperature, 30 min; GST-TFs on glutathione beads, 16-mer random dsDNA library, 0.1% formaldehyde crosslink after washing; high values mean tight binding
The target of one experiment is T1, FLI1 (Homo sapiens, UniProt Q01543 1-452).
T1 sequence: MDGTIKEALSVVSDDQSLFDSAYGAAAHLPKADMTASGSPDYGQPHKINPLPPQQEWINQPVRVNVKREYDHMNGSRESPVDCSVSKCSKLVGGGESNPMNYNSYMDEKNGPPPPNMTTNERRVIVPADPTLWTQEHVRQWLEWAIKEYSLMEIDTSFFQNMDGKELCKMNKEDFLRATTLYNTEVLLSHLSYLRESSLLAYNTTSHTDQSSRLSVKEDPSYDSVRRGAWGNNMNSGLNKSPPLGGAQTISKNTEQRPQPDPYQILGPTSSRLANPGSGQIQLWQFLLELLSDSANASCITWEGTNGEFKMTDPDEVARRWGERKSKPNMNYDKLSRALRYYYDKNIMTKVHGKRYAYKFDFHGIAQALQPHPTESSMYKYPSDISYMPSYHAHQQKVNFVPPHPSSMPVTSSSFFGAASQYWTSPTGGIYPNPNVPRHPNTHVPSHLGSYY
Particulars: protein: recombinant; tags: N-terminal GST; dsDNA, one strand shown. The method, boiled down: (§1)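 Pools were built from human transcription factors expressed in yeast as GST fusions, captured on glutathione beads and DNA-barcoded, along with a tag-only sample. Incubation with 200 nmole of a 16-mer random double-stranded DNA library lasted 30 min at room temperature in Tris/NaCl/DTT/glycerol buffer, and was followed by washing, 0.1% formaldehyde crosslinking, proximity ligation, PCR amplification and Illumina NextSeq500 sequencing. Binding signal is the quotient of each hexamer's read frequency for a factor and its frequency for the tag-only sample.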

In the next experiment the target is T2, ELK1 (Homo sapiens, UniProt P19419 1-428).
T2 sequence: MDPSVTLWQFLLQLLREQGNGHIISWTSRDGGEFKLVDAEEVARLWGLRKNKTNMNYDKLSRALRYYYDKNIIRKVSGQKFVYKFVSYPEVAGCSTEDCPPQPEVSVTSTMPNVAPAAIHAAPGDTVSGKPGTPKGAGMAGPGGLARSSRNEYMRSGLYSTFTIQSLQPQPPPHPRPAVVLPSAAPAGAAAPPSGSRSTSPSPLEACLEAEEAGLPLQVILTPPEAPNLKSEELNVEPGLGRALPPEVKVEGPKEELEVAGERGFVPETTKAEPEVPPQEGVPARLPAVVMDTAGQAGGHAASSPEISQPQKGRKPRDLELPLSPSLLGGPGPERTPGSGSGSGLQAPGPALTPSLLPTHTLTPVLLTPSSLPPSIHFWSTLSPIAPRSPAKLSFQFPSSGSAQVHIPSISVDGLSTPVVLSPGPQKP
Particulars: protein: recombinant; tags: N-terminal GST; dsDNA, one strand shown. The method, boiled down:
as §1

The target of the next experiment is T3, GABPA (Homo sapiens, UniProt Q06546 1-454).
T3 sequence: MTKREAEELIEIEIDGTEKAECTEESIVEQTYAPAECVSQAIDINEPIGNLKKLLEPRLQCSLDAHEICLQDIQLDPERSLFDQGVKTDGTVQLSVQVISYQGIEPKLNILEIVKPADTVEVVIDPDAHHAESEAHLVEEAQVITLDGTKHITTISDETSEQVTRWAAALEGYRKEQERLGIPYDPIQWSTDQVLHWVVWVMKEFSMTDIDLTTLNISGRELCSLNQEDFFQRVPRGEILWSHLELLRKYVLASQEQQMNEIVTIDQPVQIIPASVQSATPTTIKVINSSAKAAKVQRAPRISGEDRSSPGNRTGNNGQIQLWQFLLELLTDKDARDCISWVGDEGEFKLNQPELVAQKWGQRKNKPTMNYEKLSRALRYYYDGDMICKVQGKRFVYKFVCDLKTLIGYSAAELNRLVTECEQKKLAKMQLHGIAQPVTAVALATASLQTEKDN
Particulars: protein: recombinant; tags: N-terminal GST; dsDNA, one strand shown. A digest of the protocol: as §1

The target in another experiment is T4, ERG (Homo sapiens, UniProt P11308 1-479).
T4 sequence: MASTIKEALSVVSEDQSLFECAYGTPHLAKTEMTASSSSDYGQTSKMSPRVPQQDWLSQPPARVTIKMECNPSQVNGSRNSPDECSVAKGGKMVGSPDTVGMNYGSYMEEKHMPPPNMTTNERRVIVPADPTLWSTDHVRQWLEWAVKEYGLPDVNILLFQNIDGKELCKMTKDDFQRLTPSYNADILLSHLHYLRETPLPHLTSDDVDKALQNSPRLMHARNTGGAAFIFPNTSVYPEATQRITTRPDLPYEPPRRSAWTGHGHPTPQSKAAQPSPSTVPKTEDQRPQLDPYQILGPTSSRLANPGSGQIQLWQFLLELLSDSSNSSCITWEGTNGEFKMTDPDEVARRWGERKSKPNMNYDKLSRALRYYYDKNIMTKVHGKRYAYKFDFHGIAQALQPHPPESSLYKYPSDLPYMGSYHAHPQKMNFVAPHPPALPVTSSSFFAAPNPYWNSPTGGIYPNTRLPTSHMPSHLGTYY
Particulars: protein: recombinant; tags: N-terminal GST; dsDNA, one strand shown. The method, boiled down: as §1

In another experiment the target is ELF1 (Homo sapiens, UniProt P32519 1-619). Particulars: protein: recombinant; tags: N-terminal GST; dsDNA, one strand shown. The method, boiled down:
as §1

The next experiment has as its target T5, EHF (Homo sapiens, UniProt Q9NZC4 1-300).
T5 sequence: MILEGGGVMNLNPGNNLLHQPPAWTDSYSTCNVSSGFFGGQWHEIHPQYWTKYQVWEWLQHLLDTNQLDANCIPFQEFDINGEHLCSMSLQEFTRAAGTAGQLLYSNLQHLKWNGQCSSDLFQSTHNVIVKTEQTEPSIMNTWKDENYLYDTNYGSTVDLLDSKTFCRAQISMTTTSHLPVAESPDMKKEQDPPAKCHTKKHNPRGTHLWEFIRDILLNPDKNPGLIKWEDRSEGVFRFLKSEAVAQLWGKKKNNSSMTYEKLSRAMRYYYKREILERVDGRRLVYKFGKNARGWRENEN
Particulars: protein: recombinant; tags: N-terminal GST; dsDNA, one strand shown. The method, boiled down: as §1

A further experiment addresses SPI1 (Homo sapiens, UniProt P17947 1-270). Particulars: protein: recombinant; tags: N-terminal GST; dsDNA, one strand shown. The method, boiled down: as §1
The next experiment concerns the target SPIB (Homo sapiens, UniProt Q01892 1-262). Particulars: protein: recombinant; tags: N-terminal GST; dsDNA, one strand shown. A digest of the protocol: as §1
For a further experiment, the target named is T6, ELK3 (Homo sapiens, UniProt P41970 1-407).
T6 sequence: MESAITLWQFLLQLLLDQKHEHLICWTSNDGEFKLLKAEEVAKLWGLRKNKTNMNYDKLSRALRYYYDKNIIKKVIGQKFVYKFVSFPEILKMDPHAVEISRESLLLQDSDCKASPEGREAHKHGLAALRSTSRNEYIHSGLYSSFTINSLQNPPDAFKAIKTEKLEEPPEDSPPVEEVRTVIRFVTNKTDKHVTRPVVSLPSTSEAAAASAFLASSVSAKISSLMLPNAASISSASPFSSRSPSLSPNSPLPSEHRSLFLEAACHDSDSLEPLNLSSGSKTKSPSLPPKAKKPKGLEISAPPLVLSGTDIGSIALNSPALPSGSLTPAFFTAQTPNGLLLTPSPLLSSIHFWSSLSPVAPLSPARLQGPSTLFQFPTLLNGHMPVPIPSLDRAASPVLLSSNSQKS
Particulars: protein: recombinant; tags: N-terminal GST; dsDNA, one strand shown. A digest of the protocol: as §1

The target of another experiment is T7, FEV (Homo sapiens, UniProt Q99581 1-238).
T7 sequence: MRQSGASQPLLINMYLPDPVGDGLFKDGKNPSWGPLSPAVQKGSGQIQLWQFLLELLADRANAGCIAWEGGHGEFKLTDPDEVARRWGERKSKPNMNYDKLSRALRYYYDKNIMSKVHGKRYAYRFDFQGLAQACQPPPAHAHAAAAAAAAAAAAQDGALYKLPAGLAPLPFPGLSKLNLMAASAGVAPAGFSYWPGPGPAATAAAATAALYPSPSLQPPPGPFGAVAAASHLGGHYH
Particulars: protein: recombinant; tags: N-terminal GST; dsDNA, one strand shown. The method, boiled down:
as §1

Another experiment concerns the target ETV5 (Homo sapiens, UniProt P41161 1-510). Particulars: protein: recombinant; tags: N-terminal GST; dsDNA, one strand shown. A digest of the protocol: as §1
The next experiment addresses HSF1 (Homo sapiens, UniProt Q00613 1-529). Particulars: protein: recombinant; tags: N-terminal GST; chain copies: 3; dsDNA, one strand shown. The method, boiled down:
as §1

Another experiment addresses T8, SPIC (Homo sapiens, UniProt Q8N5J4 1-248).
T8 sequence: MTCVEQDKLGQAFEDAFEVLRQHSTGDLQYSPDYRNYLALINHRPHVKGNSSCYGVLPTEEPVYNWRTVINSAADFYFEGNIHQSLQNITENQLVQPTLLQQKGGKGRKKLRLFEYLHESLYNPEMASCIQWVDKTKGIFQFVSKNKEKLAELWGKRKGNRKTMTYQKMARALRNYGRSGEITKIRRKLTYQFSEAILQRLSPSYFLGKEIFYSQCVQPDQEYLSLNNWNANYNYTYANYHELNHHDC
As to conditions: protein: recombinant; tags: N-terminal GST; dsDNA, one strand shown. The method, boiled down:
as §1

A further experiment has as its target ELF4 (Homo sapiens, UniProt Q99607 1-663). Particulars: protein: recombinant; tags: N-terminal GST; dsDNA, one strand shown. A digest of the protocol: as §1
A further experiment has as its target T9, ELK4 (Homo sapiens, UniProt P28324-2 1-405).
T9 sequence: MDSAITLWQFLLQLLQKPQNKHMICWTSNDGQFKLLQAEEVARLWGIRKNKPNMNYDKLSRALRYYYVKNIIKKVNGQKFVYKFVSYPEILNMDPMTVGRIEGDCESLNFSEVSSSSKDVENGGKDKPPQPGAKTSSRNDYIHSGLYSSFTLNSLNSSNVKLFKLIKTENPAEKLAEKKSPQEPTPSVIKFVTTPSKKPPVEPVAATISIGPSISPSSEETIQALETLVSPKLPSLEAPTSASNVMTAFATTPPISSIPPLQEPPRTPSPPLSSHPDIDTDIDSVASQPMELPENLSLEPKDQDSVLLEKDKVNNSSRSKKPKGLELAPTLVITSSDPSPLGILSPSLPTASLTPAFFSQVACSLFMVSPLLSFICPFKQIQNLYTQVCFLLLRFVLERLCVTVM
As to conditions: protein: recombinant; tags: N-terminal GST; dsDNA, one strand shown. A digest of the protocol:
as §1

The next experiment concerns the target T10, ETV2 (Homo sapiens, UniProt O00321 1-342).
T10 sequence: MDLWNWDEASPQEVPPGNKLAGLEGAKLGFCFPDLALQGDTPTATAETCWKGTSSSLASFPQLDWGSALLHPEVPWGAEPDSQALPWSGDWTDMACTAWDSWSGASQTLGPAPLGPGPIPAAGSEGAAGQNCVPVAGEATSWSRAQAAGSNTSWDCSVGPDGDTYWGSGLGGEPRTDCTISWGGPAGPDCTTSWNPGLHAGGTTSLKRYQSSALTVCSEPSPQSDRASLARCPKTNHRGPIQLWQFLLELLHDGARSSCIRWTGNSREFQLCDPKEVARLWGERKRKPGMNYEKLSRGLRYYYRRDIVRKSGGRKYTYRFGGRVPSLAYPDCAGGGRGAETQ
As to conditions: protein: recombinant; tags: N-terminal GST; dsDNA, one strand shown. A digest of the protocol:
as §1

The target in the next experiment is T11, ELF3 (Homo sapiens, UniProt P78545 1-371).
T11 sequence: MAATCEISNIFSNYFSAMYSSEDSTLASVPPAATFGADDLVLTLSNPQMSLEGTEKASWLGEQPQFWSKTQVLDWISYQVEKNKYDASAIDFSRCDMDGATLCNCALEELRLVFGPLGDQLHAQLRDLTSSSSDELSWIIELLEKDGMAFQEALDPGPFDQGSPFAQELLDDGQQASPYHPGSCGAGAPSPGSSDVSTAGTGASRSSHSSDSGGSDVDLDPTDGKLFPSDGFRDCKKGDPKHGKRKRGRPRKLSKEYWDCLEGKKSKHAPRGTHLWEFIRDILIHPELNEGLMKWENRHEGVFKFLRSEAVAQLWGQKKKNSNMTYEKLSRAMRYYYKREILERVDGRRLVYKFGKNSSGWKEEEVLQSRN
Particulars: protein: recombinant; tags: N-terminal GST; dsDNA, one strand shown. A digest of the protocol: as §1

The next experiment concerns the target CRX (Homo sapiens, UniProt O43186 1-299). As to conditions: protein: recombinant; tags: N-terminal GST; dsDNA, one strand shown. A digest of the protocol:
as §1

The target of a further experiment is ETV1 (Homo sapiens, UniProt P50549 1-477). Particulars: protein: recombinant; tags: N-terminal GST; dsDNA, one strand shown. A digest of the protocol:
as §1

Chain of HSF1 (Q00613 whole entry): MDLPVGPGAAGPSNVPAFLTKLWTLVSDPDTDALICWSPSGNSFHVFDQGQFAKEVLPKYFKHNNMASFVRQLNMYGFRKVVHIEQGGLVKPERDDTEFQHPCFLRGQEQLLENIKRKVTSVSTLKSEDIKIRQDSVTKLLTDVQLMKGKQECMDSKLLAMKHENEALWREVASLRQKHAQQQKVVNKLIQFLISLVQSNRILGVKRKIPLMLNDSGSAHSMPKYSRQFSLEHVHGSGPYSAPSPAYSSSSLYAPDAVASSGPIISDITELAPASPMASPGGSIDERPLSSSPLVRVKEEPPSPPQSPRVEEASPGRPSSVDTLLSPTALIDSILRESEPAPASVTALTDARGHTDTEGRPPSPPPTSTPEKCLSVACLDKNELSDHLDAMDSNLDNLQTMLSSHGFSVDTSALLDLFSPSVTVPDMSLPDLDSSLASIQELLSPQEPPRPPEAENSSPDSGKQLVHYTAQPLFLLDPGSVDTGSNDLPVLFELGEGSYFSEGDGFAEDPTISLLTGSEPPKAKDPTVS
Chain of SPIB (Q01892 whole entry): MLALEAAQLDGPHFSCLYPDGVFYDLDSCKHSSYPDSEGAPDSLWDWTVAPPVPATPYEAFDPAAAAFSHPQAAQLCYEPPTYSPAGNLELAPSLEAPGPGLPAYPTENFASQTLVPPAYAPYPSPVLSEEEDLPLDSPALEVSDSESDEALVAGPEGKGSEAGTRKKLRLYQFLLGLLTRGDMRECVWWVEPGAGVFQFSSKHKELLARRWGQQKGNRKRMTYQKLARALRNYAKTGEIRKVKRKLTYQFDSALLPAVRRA
Chain of ETV1 (P50549 whole entry): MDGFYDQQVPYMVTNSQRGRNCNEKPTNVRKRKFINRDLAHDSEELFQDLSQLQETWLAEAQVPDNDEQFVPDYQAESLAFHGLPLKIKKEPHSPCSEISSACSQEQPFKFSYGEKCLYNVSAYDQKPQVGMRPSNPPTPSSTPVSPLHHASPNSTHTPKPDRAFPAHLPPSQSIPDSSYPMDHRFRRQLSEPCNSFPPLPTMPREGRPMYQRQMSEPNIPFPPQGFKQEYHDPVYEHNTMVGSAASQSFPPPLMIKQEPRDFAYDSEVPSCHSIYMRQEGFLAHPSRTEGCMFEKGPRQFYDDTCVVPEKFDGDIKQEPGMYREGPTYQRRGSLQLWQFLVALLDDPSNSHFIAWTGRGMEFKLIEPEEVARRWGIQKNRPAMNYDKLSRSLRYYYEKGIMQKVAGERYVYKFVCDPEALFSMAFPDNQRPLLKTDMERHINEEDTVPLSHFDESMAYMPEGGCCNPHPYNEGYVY
Chain of ELF1 (P32519 whole entry): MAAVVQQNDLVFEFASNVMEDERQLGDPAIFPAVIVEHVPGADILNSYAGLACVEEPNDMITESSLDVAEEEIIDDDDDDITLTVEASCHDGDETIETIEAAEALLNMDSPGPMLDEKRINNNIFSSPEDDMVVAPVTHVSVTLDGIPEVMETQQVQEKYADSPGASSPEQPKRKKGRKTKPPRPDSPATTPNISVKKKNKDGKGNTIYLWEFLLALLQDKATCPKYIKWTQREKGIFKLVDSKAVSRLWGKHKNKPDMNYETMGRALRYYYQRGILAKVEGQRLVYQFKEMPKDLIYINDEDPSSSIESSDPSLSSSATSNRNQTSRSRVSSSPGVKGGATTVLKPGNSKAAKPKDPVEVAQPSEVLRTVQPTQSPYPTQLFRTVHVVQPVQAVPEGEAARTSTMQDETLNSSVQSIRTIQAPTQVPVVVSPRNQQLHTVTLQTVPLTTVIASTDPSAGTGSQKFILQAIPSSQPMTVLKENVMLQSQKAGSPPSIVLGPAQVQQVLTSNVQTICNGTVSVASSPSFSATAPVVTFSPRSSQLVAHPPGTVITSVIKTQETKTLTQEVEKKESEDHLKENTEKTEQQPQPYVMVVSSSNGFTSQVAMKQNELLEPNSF
Chain of CRX (O43186 whole entry): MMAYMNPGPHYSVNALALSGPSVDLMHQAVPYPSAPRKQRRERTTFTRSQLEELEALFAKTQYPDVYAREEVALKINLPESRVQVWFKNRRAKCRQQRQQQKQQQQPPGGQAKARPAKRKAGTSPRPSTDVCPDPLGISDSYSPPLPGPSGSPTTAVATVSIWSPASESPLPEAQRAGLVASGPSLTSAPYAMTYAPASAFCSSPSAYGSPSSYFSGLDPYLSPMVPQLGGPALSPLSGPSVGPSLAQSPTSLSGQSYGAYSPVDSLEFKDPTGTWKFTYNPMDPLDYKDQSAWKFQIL
Chain of ELF4 (Q99607 whole entry): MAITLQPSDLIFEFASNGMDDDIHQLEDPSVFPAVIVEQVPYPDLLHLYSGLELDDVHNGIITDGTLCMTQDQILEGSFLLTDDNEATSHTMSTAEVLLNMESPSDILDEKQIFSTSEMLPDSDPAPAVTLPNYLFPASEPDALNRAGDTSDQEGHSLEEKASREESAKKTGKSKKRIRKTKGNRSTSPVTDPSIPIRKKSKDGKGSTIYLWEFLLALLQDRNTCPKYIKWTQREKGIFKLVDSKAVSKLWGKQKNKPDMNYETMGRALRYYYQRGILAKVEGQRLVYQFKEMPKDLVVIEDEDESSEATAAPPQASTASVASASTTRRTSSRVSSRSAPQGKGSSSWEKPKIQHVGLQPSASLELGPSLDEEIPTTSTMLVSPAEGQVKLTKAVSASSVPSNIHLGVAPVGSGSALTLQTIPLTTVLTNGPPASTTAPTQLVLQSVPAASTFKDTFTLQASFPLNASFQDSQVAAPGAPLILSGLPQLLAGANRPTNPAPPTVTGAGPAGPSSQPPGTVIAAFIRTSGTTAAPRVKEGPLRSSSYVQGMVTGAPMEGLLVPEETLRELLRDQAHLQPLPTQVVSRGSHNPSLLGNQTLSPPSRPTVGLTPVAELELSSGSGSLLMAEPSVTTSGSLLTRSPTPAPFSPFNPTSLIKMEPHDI
Chain of ETV5 (P41161 whole entry): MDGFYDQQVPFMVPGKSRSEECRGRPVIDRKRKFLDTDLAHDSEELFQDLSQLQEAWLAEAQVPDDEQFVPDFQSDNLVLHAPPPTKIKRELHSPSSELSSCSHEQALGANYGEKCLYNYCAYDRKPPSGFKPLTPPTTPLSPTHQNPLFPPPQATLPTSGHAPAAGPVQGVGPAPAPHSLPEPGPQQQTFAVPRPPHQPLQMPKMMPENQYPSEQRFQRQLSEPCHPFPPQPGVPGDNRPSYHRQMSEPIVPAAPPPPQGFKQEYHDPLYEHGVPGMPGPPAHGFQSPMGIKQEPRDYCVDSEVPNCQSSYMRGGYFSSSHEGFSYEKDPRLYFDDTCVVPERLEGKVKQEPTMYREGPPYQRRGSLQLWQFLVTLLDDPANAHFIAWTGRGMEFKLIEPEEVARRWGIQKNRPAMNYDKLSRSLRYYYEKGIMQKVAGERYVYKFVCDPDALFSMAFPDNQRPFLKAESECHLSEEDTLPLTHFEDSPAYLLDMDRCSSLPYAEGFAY

For GACATT, the binding signal in the experiment with FLI1 is 1.16 fold enrichment (6-mer frequency, TF over GST control); in the experiment with ELK1 it was 1.17 fold enrichment (6-mer frequency, TF over GST control); in the experiment with GABPA, 1.12 fold enrichment (6-mer frequency, TF over GST control); with ERG it was 1.15 fold enrichment (6-mer frequency, TF over GST control); in the experiment with ELF1, 1.16 fold enrichment (6-mer frequency, TF over GST control); in the experiment with EHF, 1.11 fold enrichment (6-mer frequency, TF over GST control). The binding signal with SPI1 is 1.13 fold enrichment (6-mer frequency, TF over GST control); with SPIB it was 1.16 fold enrichment (6-mer frequency, TF over GST control); with ELK3, 1.02 fold enrichment (6-mer frequency, TF over GST control); with FEV, 1.13 fold enrichment (6-mer frequency, TF over GST control); with ETV5, 1.17 fold enrichment (6-mer frequency, TF over GST control); with HSF1, 1.09 fold enrichment (6-mer frequency, TF over GST control). The binding signal with SPIC is 1.12 fold enrichment (6-mer frequency, TF over GST control); in the experiment with ELF4 it was 1.14 fold enrichment (6-mer frequency, TF over GST control); with ELK4, 1.1 fold enrichment (6-mer frequency, TF over GST control); with ETV2 it was 1.13 fold enrichment (6-mer frequency, TF over GST control); with ELF3 it was 1.16 fold enrichment (6-mer frequency, TF over GST control); with CRX, 1.01 fold enrichment (6-mer frequency, TF over GST control). Further, the binding signal with ETV1 is 1.26 fold enrichment (6-mer frequency, TF over GST control).
